Tau fibril FP: qHTS for Inhibitors of Tau Fibril Formation, Fluorescence Polarization. Microtubule-associated protein tau (Homo sapiens), P10636. K18 P301L tau heparin fibrillization, Alexa594 FP, 6 h. Potency, µM (highest dose often 57.7 µM), for inactives: at the highest dose activity, negative = inhibition, hits mostly inhibitors. 0.39% of 280,000 active; also: potency is read from the fitted curve at half-maximal effect; nearly all actives have a fitted effect of over 55% in size
Target sequence (P10636 561-689 P618L limits assumed): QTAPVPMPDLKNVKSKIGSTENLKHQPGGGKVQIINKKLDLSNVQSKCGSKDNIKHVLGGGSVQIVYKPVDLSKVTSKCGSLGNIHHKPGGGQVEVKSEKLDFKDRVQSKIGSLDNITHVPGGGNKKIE
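Recombinant K18 P301L […], labeled with Alexa 594 at 0.24 uM over 15 uM unlabeled; heparin inducer 20 uM final; 37 C, 6 hr; FP endpoint.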
Tau ThT inhib: qHTS for Inhibitors of Tau Fibril Formation, Thioflavin T Binding. Microtubule-associated protein tau (Homo sapiens), P10636. recombinant tau K18 P301L, heparin-induced fibrillization, ThT fluorescence. Potency, µM (doses to about 57.4 µM), for the others: at the highest dose activity, negative = inhibition, usual class: inhibitors. 2.1% of 270,000 active. AID 1460, 2008; also: potency is read from the fitted curve at half-maximal effect; nearly all actives have a fitted effect of over 55% in size
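Tau K18 P301L fragment (15 uM unlabeled plus 0.24 uM Alexa 594-labeled) in 100 mM sodium acetate pH 7 with compound, fibrillization induced by 20 uM heparin for 6 hr at 37 C. Thioflavin T (30 uM) added, fluorescence read after 1 hr (ex 450, em 510 nm).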
Coupling enz: qHTS Assay for Inhibitors of Fructose-1,6-bisphosphate Aldolase from Giardia Lamblia: Coupling assay counterscreen. coupling enzyme system counterscreen, AmpLite Red fluorescence. activity change, negative = inhibition, % at 58.2 µM, hits read low. 0.67% of 290,000 active; in the data active = activity change below about -30%
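Fluorescence at 525 nm excitation and 598 nm emission measured inhibition of the coupled detection system without aldolase. Compounds (at 57.5 uM final) were preincubated 10 min at room temperature with coupling enzyme reagent before a 20 min substrate/AmpLite Red step.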
Tau fluor counter: Counterscreen qHTS for Inhibitors of Tau Fibril Formation, Fluorescence Polarization | 0.93% of 280,000 active | AID 1463, 2008 | tau K18 P301L (four-repeat tau fragment) Alexa594 fluorescence, heparin fibrillization | Potency, µM (highest dose often 57.7 µM), without a hit: top-dose activity change, negative = decrease; also: potency is read from the fitted curve at half-maximal effect; nearly all actives have a fitted effect of over 55% in size
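Human K18 P301L tau (15 uM unlabeled plus 0.24 uM Alexa 594-labeled, final) in 100 mM sodium acetate pH 7 was mixed with compound and 20 uM heparin and incubated 6 hr at 37 C.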
* hit, by the source's call; u = inconclusive; x = not tested or not shown; [ ] = another dose, or the depositor's remark. Sampled rows, rich in hits. Any-hit rate of the full collection: about 2.7%. Unless noted, calls follow the shape of the dose curve; as a rule, active = well fitted curve in the direction sought with a large enough effect; inconclusive = small, poorly fitted or top-dose-only effect, or another doubt; inactive = no such curve, though single readings can be large; an effect the other way counts as inactive or inconclusive. % is scaled to controls: 0 for no effect and ±100 for the full control effect.

SMILES	Tau fibril FP	Tau ThT inhib	Coupling enz	Tau fluor counter
CC(C)CCNC(=O)c1cccc(Nc2nc3ccccc3n3nnnc23)c1	-5%	-4%	x	-12%
COc1cccc(N2CCN(c3ncnc4c3[nH]c3ccccc34)CC2C)c1 (stereo not drawn)	u	u	-2	14µM*[quencher]
COc1ccc(-c2[nH]ncc2Oc2ccccc2OC)c(O)c1	14%	-11%	-4	25µM*[quencher]
COc1cccc(C(=O)COc2cccc(NC(=O)c3cccc([N+](=O)[O-])c3)c2)c1	7%	u	0	14µM*[quencher]
COCCn1c(N)c(C(=O)NCC2CCCO2)c2nc3ccccc3nc21 (stereo not drawn)	-10%	-10%	-35*	-17%
CCC(=Nc1ccc(N)cc1)C1=C(O)C(C(=O)OC)C(C)(C)CC1=O (stereo not drawn)	14µM*	7.1µM*	-48*	u
NC(=O)c1c(NC(=O)c2noc3c2CCCC3)sc2c1CCCC2	u	28µM*	x	-26%
Cc1ccc(NC(=O)c2cc3c(=O)[nH]c4ccccc4c3n2C)cc1F	u	u	x	-12%
COC(=O)c1ccccc1NC(=O)Cn1c(=O)n(-c2ccc(C)cc2)c(=O)c2ccccc21	4%	-11%	x	-17%
COc1ccc(C=C2C(=O)c3ccccc3C2=O)cc1O	-6%	8.9µM*	2	-30%
O=C(O)CSc1cc(NS(=O)(=O)c2ccc(Br)cc2)c2ccccc2c1O	x	x	-44*	x
O=C(c1ccco1)n1nc(-c2ccc(Cl)cc2)nc1NCc1ccc(F)cc1	-10%	-1%	x	-8%
CCOC(=O)N1CCN(c2ccc([N+](=O)[O-])cc2)CC1	4%	4µM*	-3	-5%
CC(C)(C)c1ccc(C2Sc3ccccc3NC3=C2C(=O)c2ccccc23)cc1 (stereo not drawn)	u	-11%	x	5.6µM*[quencher]
N=C1S/C(=C\c2ccco2)C(=O)N1c1ccc2c(c1)OCO2	-2%	16µM*	0	u
O=C(CSc1ccc(F)cc1)NCCc1ccc(Cl)cc1	x	x	4	x
O=C1c2ccccc2C(=O)c2c(O)ccc(O)c21	u	u	-17	-28%
CC(=O)Nc1ccc(-c2csc(N/N=C(/C)c3ccccc3)n2)cc1	u	x	1	11µM*[quencher]
Oc1ccccc1N1CCN(C(=S)NCCc2ccccc2)CC1	10%	u	-2	-26%
O=C(Cc1cc(=O)[nH][nH]1)N/N=C/c1c(Cl)cccc1Cl	-9%	u	1	u
COc1cc(OC)c([N+](=O)[O-])cc1/C=N/NC(=O)c1ccncc1	u	25µM*	-42*	u
COC(=O)c1ccc(NC(=O)C(=O)NCC(c2cccnc2)N2CCc3ccccc32)cc1 (stereo not drawn)	5%	-3%	x	-17%
COc1ccc(S(=O)(=O)/N=C2/NC(=O)/C(=C/c3ccco3)S2)cc1	u	u	21	-13%
COC(=O)/C=C1\SC(N2CCOCC2)=C(c2ccc(OC)cc2)C1=O	u	28µM*	6	-20%
N#Cc1c(NC(=O)CCC(=O)O)sc2c1CCCC2	3%	0%	9	1%
SMILES	Tau fibril FP	Tau ThT inhib	Coupling enz	Tau fluor counter
Cc1nc2ccn(Cc3cccnc3)c(=O)c2cc1C(=O)NCc1ccc(Cl)cc1	-6%	-7%	x	-3%
CCOc1cc(CNc2ccc3[nH]c(=O)[nH]c3c2)ccc1OCC(=O)NC(C)(C)C	u	13µM*	-33*	u
COc1ccc(C(=O)Nc2nnc(S(=O)(=O)N3CCCCCC3)s2)cc1OC	-6%	u	4	-25%
COc1ccc(C(=O)Nc2ccc3oc(-c4ccc5ccccc5c4)nc3c2)cc1Br	-17%	u	x	-29%
COc1ccccc1CNc1ncnc2ccc(-c3ccc(N(C)C)cc3)cc12	u	11µM*	-20	10µM*[quencher]
Cc1cccc(N2CCN(C(=O)C3CCN(c4ncnc5c4nc4n5CCCCC4)CC3)CC2C)c1 (stereo not drawn)	9%	-16%	1	1%
CCc1cc2c(cc3c(=O)n(CC(=O)NC(C)C)nc(CC)n32)s1	-3%	-6%	x	-4%
CC1CCN(S(=O)(=O)c2ccc3nc(Nc4ccc(C#N)cc4)ccc3c2)CC1	14µM*	u	x	u
